Assay results from PubChem BioAssay (NCI).
Compounds without any hit were thinned out: in the full panel of roughly 83,000, 20% have a hit.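 Single-concentration screen, 48 h exposure, 96-well plates. Endpoint: percent growth. Below 10 = active.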 The source made the active and inactive calls.

Legend:
Assay in all cases: NCI-60 one-dose screen, 48 h (100 = growth as untreated, 0 = no growth, -100 = all killed)
Conditions in all cases: 10 µM unless noted
NCI-H23 lung = test system: NCI-H23 lung
NCI-H226 lung = test system: NCI-H226 lung
NCI-H322M lung = test system: NCI-H322M lung
HOP-62 NSCLC = test system: HOP-62 NSCLC
NCI-H460 lung = test system: NCI-H460 lung
HOP-92 NSCLC = test system: HOP-92 NSCLC
A549/ATCC NSCLC = test system: A549/ATCC NSCLC
786-0 renal = test system: 786-0 renal
COLO 205 colon = test system: COLO 205 colon
NCI-H522 lung = test system: NCI-H522 lung

Measured: growth

O=C(/C=C/c1ccccc1Cl)Nc1ncc(Cc2cc(Cl)ccc2Cl)s1
active: NCI-H460 lung 8.08% | COLO 205 colon 5.37%
inactive: NCI-H23 lung 50.9% | NCI-H226 lung 39.4% | NCI-H322M lung 48.5% | HOP-62 NSCLC 22% | HOP-92 NSCLC 35.4% | A549/ATCC NSCLC 40% | 786-0 renal 33.3%

CCCC/C(=C\c1ccc(O)c(O)c1)C(=O)NC(Cc1ccccc1)C(=O)C(=O)NCCc1ccc(OC)cc1 (stereo unspecified)
inactive: NCI-H23 lung 92.2% | NCI-H226 lung 92.7% | NCI-H322M lung 100% | HOP-62 NSCLC 98.2% | NCI-H460 lung 102% | HOP-92 NSCLC 86.2% | A549/ATCC NSCLC 103% | 786-0 renal 104% | COLO 205 colon 110%

CC(C)Sc1nc(-c2ccccc2)c(C#N)c(N2CCOCC2)n1
inactive: NCI-H23 lung 65% | NCI-H226 lung 55.1% | NCI-H322M lung 38.1% | HOP-62 NSCLC 63.7% | NCI-H460 lung 42.2% | HOP-92 NSCLC 73.2% | NCI-H522 lung 82.5% | A549/ATCC NSCLC 37.2% | 786-0 renal 11.9% | COLO 205 colon 74%

O=S1SC(c2ccccc2)=NN1c1cc(F)cc(F)c1 (stereo unspecified)
inactive: NCI-H23 lung 22.9% | NCI-H226 lung 45.4% | NCI-H322M lung 67.9% | HOP-62 NSCLC 48.6% | NCI-H460 lung 19.6% | NCI-H522 lung 34.6% | A549/ATCC NSCLC 26% | 786-0 renal 34.9% | COLO 205 colon 107%
active: HOP-92 NSCLC -25.2%

O=C(/C=C/c1cccc(Br)c1)c1cccc(OCCCCOc2cccc(C(=O)/C=C/c3cccc(Br)c3)c2)c1
inactive: NCI-H23 lung 98% | NCI-H226 lung 103% | NCI-H322M lung 103% | HOP-62 NSCLC 107% | NCI-H460 lung 100% | HOP-92 NSCLC 115% | NCI-H522 lung 98.1% | A549/ATCC NSCLC 98.8% | 786-0 renal 106% | COLO 205 colon 115%

Oc1ccc(-c2nc3ccc(/C(=N\N=C\c4ccc(Cl)cc4)c4ccccc4)cc3[nH]2)cc1
inactive: NCI-H23 lung 94.8% | NCI-H226 lung 80.7% | NCI-H322M lung 93.7% | HOP-62 NSCLC 100% | NCI-H460 lung 86.4% | HOP-92 NSCLC 118% | A549/ATCC NSCLC 89.2% | 786-0 renal 66.5% | COLO 205 colon 54%

CCN(CC)S(=O)(=O)c1ccc(-c2nc(C(Cl)Cl)nc3cc(C)nn23)cc1
inactive: NCI-H23 lung 14.6% | NCI-H226 lung 69.7% | NCI-H322M lung 57.1% | 786-0 renal 92.5%
active: HOP-62 NSCLC 5.6% | NCI-H460 lung 8.65% | HOP-92 NSCLC -5.03% | A549/ATCC NSCLC 0.55% | COLO 205 colon -18.7%

CC(C)(C)Nc1nc2c(OCCc3ccccc3)cccn2c1-c1ccc([N+](=O)[O-])cc1
inactive: NCI-H23 lung 62.4% | NCI-H226 lung 70.5% | NCI-H322M lung 64.7% | HOP-62 NSCLC 78.1% | NCI-H460 lung 60.8% | HOP-92 NSCLC 54.7% | A549/ATCC NSCLC 53.5% | 786-0 renal 75.1% | COLO 205 colon 49%

Cc1csc(/N=C(N)/N=C(\N)c2cccnc2)n1
inactive: NCI-H23 lung 78% | NCI-H226 lung 85.4% | NCI-H322M lung 87.2% | HOP-62 NSCLC 74.1% | NCI-H460 lung 62.3% | HOP-92 NSCLC 51.7% | A549/ATCC NSCLC 82% | 786-0 renal 90.6% | COLO 205 colon 81.8%

Nc1nc(=O)n([C@H]2C[C@H](O)[C@@H](CO)O2)cc1C=O
inactive: NCI-H23 lung 112% | NCI-H226 lung 111% | NCI-H322M lung 110% | HOP-62 NSCLC 95.6% | NCI-H460 lung 103% | HOP-92 NSCLC 57.7% | NCI-H522 lung 102% | A549/ATCC NSCLC 103% | 786-0 renal 102% | COLO 205 colon 14.5%

Cn1c(SCC(=O)c2ccc(Br)cc2)nc2ccccc2c1=O
inactive: NCI-H23 lung 85.3% | NCI-H226 lung 90.7% | NCI-H322M lung 95.8% | HOP-62 NSCLC 105% | NCI-H460 lung 102% | HOP-92 NSCLC 91.3% | A549/ATCC NSCLC 96.3% | 786-0 renal 91.2% | COLO 205 colon 121%

COC(=O)[C@@H](Cc1c[nH]c2ccccc12)NC(=O)CCCCOc1cc(O)c2c(=O)cc(-c3ccccc3)oc2c1
inactive: NCI-H23 lung 35.2% | NCI-H226 lung 88.8% | NCI-H322M lung 95.8% | HOP-62 NSCLC 96.2% | NCI-H460 lung 94.4% | HOP-92 NSCLC 60.6% | NCI-H522 lung 86.7% | A549/ATCC NSCLC 86.7% | 786-0 renal 97% | COLO 205 colon 90.4%

Clc1ccc2[nH]cc(-c3nn4cc(-c5ccncc5)nc4s3)c2c1
inactive: NCI-H23 lung 43.1% | NCI-H226 lung 22.7% | NCI-H322M lung 49.2% | HOP-62 NSCLC 46.6% | NCI-H460 lung 10.1% | HOP-92 NSCLC 33.8% | A549/ATCC NSCLC 68.6% | 786-0 renal 69.9% | COLO 205 colon 69.5%

O=C(/C=C/c1cccc(F)c1)c1cccc(OCCCOc2cccc(C(=O)/C=C/c3cccc(F)c3)c2)c1
inactive: NCI-H23 lung 49.2% | NCI-H226 lung 77% | NCI-H322M lung 101% | HOP-62 NSCLC 132% | NCI-H460 lung 96.1% | HOP-92 NSCLC 115% | A549/ATCC NSCLC 69.8% | 786-0 renal 51% | COLO 205 colon 82.2%
